Bioassay records from PubChem.
Vaccinia Venus: vaccinia inhibition (Venus reporter) | Potency, µM (top dose mostly 36.5 µM), without a hit: at the top dose activity change, negative = inhibition, usual class: inhibitors | Vaccinia virus Venus reporter expression, fluorescence | actives 0.46% (n = 330,000) | AID 720580; calls by dose curve; tested in A549 cells; further: potency means the concentration at half of the fitted maximal effect; nearly all actives have a fitted effect of over 30% in size
Vaccinia mCherry: vaccinia inhibition (mCherry reporter); Vaccinia virus mCherry reporter infection, fluorescence; Potency, µM (series often up to 36.5 µM), inactives show at the highest dose activity change, negative = inhibition, usual class: inhibitors; actives 0.63% (n = 310,000); AID 720579; calls by dose curve; tested in A549 cells; further: potency means the concentration at half of the fitted maximal effect; nearly all actives have a fitted effect of over 35% in size
Sm TGR inh: blocks Schistosoma mansoni thioredoxin glutathione reductase. purified TGR, DTNB reduction, TNB absorbance 405 nm. Potency, µM (highest dose often 114 µM), for the others: top-dose activity change, negative = inhibition, usual class: inhibitors. actives 3% (n = 360,000). AID 485364; further: potency means the concentration at half of the fitted maximal effect; nearly all actives have a fitted effect of over 60% in size
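First, TGR (20 nM dispensed) and NADPH were mixed with compound. Second, a 15 min room-temperature incubation followed. Third, further NADPH and then DTNB were added to start the reaction. Finally, TNB absorbance was monitored kinetically.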
FMDV antiviral: blocks foot and mouth disease virus; FMDV antiviral cell-based qHTS; Potency, µM (titrated, usually from 57.9 µM), for the others: at the highest dose activity change, negative = inhibition, hits mostly inhibitors; actives 1.2% (n = 410,000); AID 1159524; calls by dose curve; tested in HEK293T cells; further: read-out not given here; potency means the concentration at half of the fitted maximal effect; nearly all actives have a fitted effect of over 45% in size
HCMV inh: inhibitors of human cytomegalovirus; HFF cells, HCMV-luciferase reporter, 72 h; stronger effect = lower value; actives 4.5% (n = 410,000); activity change, negative = inhibition, % at 57.5 µM; in the data active means activity change below about -60%; inconclusive means no clear call, values can overlap the other calls; inactive means above about -39%
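Cell-based, HFFs, 1000 cells/well, 16 h 37C; cpds in DMSO + HCMV-luc, MOI 1 PFU/cell; 72 h 37C; OneGlo luminescence after 5 min RT; norm. to buffer vs Salinomycin 10uM.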
HCV inh: HCV inhibition; Huh7.5.1 HCVcc-Cre infection, luciferase reporter, 44 h; Potency, µM (series often up to 41.8 µM), without a hit: at the top dose activity change, negative = inhibition, most hits filed as inhibitors; actives 3.4% (n = 340,000); AID 651820; further: potency means the concentration at half of the fitted maximal effect
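After 44 h co-culture of compound, cells and HCVcc-Cre (~0.5 moi), substrate is added for 15 min at room temperature and luciferase measured over 15 sec. Cells were seeded at 1,000/well and pre-cultured 4 h.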
Numbers without * were called inactive; ! = not active in a repeat. Shown are actives, neighbours in structure and some others; about 9.3% of the full set was active somewhere. Unless noted, the call rests on the fitted dose curve; in most records, active means well fitted curve in the direction sought with a large enough effect; inconclusive means small, poorly fitted or top-dose-only effect, or another doubt; inactive means no such curve, though single readings can be large; an effect the other way counts as inactive or inconclusive. On the % scale 0 is the no-effect control and ±100 the full control effect.

For Fc1ccc(OCCCCCCN2CCCC2)cc1 the results were Vaccinia Venus -14%, Vaccinia mCherry 0%, Sm TGR inh -31%, FMDV antiviral -15%, HCMV inh -35 and HCV inh inconclusive.
CCc1cccc(CC)c1NC(=O)C(NS(=O)(=O)c1cccs1)c1ccccc1 (stereo unspecified) was read as Vaccinia Venus 4%, Vaccinia mCherry -13%, Sm TGR inh -3%, FMDV antiviral -25%, HCMV inh -24 and HCV inh -2%.
For COc1ccccc1NC(=O)Nc1nc(C(N)CC(C)C)cs1 (stereo unspecified) the results were Vaccinia Venus -22%, Vaccinia mCherry inconclusive, FMDV antiviral 0% and HCMV inh 11.
Cc1ccc(-n2nc(C)c3c2OC(N)=C(C#N)C3c2ccoc2)cc1 (stereo unspecified) was read as Vaccinia Venus -14%, Vaccinia mCherry -15%, Sm TGR inh inconclusive, FMDV antiviral 51%, HCMV inh 32 and HCV inh 6%.
For O=C(CCl)N1c2ccccc2SCC1c1ccccc1 (stereo unspecified) the results were Vaccinia Venus -20%, Vaccinia mCherry -27%, Sm TGR inh 2.8µM*, FMDV antiviral 28µM*, HCMV inh -98* and HCV inh inconclusive.
For CCN(CC)c1ccc(/C=N/NC(=O)CNC(=O)c2ccccn2)cc1 the results were Vaccinia Venus -5%, Vaccinia mCherry -6%, Sm TGR inh -1%, FMDV antiviral 8%, HCMV inh -25 and HCV inh 6%.
Screening CC(C)(C)c1ccc(OCCN2CCCC2)cc1 returned Vaccinia Venus -12%, Vaccinia mCherry -12%, Sm TGR inh 0%, FMDV antiviral 4%, HCMV inh -10 and HCV inh 0%.
Screening CCOC(=O)c1cnc(SCc2ccccc2)nc1N returned Vaccinia Venus -11%, Vaccinia mCherry -4%, Sm TGR inh -1%, HCMV inh 25 and HCV inh inconclusive.
For Cn1c(=O)c(=O)n(C)c2cc(N3CCCC3)c(NS(=O)(=O)c3ccc(F)cc3)cc21 the results were Vaccinia Venus -10%, Vaccinia mCherry -16%, Sm TGR inh inconclusive, FMDV antiviral -14%, HCMV inh -26 and HCV inh 6%.
CC(=O)C1=C(O)C(=O)N(c2ccc(O)cc2)C1c1ccc(C)cc1 (stereo unspecified) was read as Vaccinia Venus -5%, Vaccinia mCherry -3%, Sm TGR inh -6%, FMDV antiviral -9%, HCMV inh -12 and HCV inh 19%.
Cc1ccc(-c2nn(-c3ccccc3)cc2CO)o1 was read as Vaccinia Venus -8%, Vaccinia mCherry -18%, Sm TGR inh 45µM*, FMDV antiviral 49%, HCMV inh 10 and HCV inh -13%.
O=C(Nc1ccc(S(=O)(=O)N2CCOCC2)cc1)c1ccc(S(=O)(=O)N2CCOCC2)cc1 was read as Vaccinia Venus -7%, Vaccinia mCherry -21%, Sm TGR inh -10%, FMDV antiviral -18%, HCMV inh -39 and HCV inh 9%.
For COc1cccc(CN(C)CC(=O)Nc2ccccc2C(C)C)c1 the results were Vaccinia Venus -2%, Vaccinia mCherry -1%, Sm TGR inh 8%, FMDV antiviral inconclusive, HCMV inh -65* and HCV inh -18%.
`CCC1CN(C(=O)NCc2ccc(C)cc2)c2cc(C)ccc2O1` (stereo unspecified) gave Vaccinia Venus -9%, Vaccinia mCherry -8%, Sm TGR inh -16%, FMDV antiviral -19%, HCMV inh -75*! and HCV inh -23%.
Screening O=C(COc1coc(CN2CCc3ccccc3C2)cc1=O)Nc1ccc(F)cc1 returned Vaccinia Venus -14%, Vaccinia mCherry -14%, Sm TGR inh -1%, FMDV antiviral -6%, HCMV inh -9 and HCV inh -13%.
For COc1ccc2c(c1OC)C(=O)N(c1ccc(O)cc1)C2=O the results were Vaccinia Venus -8%, Vaccinia mCherry 3%, Sm TGR inh 95%, FMDV antiviral 10%, HCMV inh 0 and HCV inh 1%.
Screening CCOc1ccc(CN2C(=O)C(=O)c3cccc(C)c32)cc1OC returned Vaccinia Venus 8%, Vaccinia mCherry -17%, Sm TGR inh 0%, FMDV antiviral -17% and HCMV inh inconclusive.
Cc1ccc2sc(N(CCCN(C)C)C(=O)CCS(=O)(=O)c3ccccc3)nc2c1C was read as Sm TGR inh 7.1µM*, FMDV antiviral 32µM*, HCMV inh 0 and HCV inh inconclusive.
N/C(=N\N=C\c1ccc(Br)o1)c1nonc1N was read as Sm TGR inh 40µM*, FMDV antiviral 20%, HCMV inh 56 and HCV inh 7%.
`O=C1c2ccccc2C(=O)N1CCC(c1ccc(F)cc1)c1ccco1` (stereo unspecified) gave Vaccinia Venus -6%, Vaccinia mCherry -6%, Sm TGR inh 40µM*, FMDV antiviral -13%, HCMV inh 81 and HCV inh inconclusive.
For Cc1ccc(C(O)(COC(=O)C(C)C)COC(=O)C(C)C)c(O)c1 the results were Vaccinia Venus -4%, Vaccinia mCherry inactive, Sm TGR inh 35µM*, FMDV antiviral -11%, HCMV inh -7 and HCV inh 9%.
Screening Cc1ccc(-n2nnnc2-c2cnn(-c3ccc(F)cc3)c2C(F)(F)F)cc1 returned Sm TGR inh 2%, FMDV antiviral inconclusive, HCMV inh -70* and HCV inh inconclusive.
Screening Cc1cccc(NC(=S)NNC(=O)c2csc(C(C)C)c2)c1 returned Sm TGR inh 0%, FMDV antiviral 50%, HCMV inh 28 and HCV inh -23%.
`OCCC1CN(CC#Cc2ccccc2)CCN1Cc1ccccc1F` (stereo unspecified) gave Vaccinia Venus inconclusive, Vaccinia mCherry inconclusive, Sm TGR inh 20µM*, FMDV antiviral -6%, HCMV inh -19 and HCV inh 20%.
Cc1oc(S(=O)(=O)N2CCCCC2)cc1NC(=O)Nc1ccc(Cl)cc1 was read as Sm TGR inh 35µM*, FMDV antiviral 13%, HCMV inh -25 and HCV inh -20%.
Screening Cc1sc2nc(-c3ccccn3)[nH]c(=O)c2c1-c1ccccc1 returned Vaccinia Venus -9%, Vaccinia mCherry inconclusive, Sm TGR inh 9%, FMDV antiviral 7%, HCMV inh -61* and HCV inh 10µM*.
`C=CCNC(=O)C1CC1(c1ccccc1)c1ccccc1` (stereo unspecified) gave Vaccinia Venus -2%, Vaccinia mCherry -22%, Sm TGR inh 1%, FMDV antiviral -4%, HCMV inh -26 and HCV inh 16%.
Screening CC1(Oc2cccc(F)c2)CCN(Cc2ccc3ccccc3c2)C1 (stereo unspecified) returned Vaccinia Venus 1%, Vaccinia mCherry -4%, FMDV antiviral -20% and HCMV inh -6.
